In assay [1] the target is Glucocorticoid receptor (Homo sapiens) (UniProt P04150). In words: GR-GFP Redistribution (AID 450;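 active = compounds whose dose series gives a full or clear partial fitted curve of increased nuclear translocation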; note: potency is the fitted concentration of half-maximal effect). The settings on record: U2OS GR-GFP nuclear translocation, laser cytometry, 2 h.
The target is the same in assay [2]. In words: GR-EFC Redistribution (AID 451; calls by dose curve; note: potency is the fitted concentration of half-maximal effect). The settings on record: CHO-K1 GR-EFC translocation, beta-gal luminescence, 2 h. The method, boiled down:
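CHO-K1 cells stably expressing nuclear-localized β-gal enzyme acceptor and GR fused C-terminally to the enzyme donor fragment; ligand-driven nuclear translocation restores β-gal by complementation. Compounds titrated up to 46 uM final, 2 h at 37 °C; luminescence read.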

Assay [3] addresses Mitogen-activated protein kinase 10 (Mus musculus) (UniProt Q61831). Description: JNK3 AlphaScreen Assay (AID 530; active = well fitted curve in either direction with a large enough effect, not every such curve was filed as active;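 note: kinase came from lysate of stimulated human HepG2 cells; signal reports phosphorylation of biotinylated GST-cJun 1-79 at Ser73 with 10 µM ATP; % is set by controls: 0 for no effect and ±100 for the full control effect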). A digest of the protocol:
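Phosphorylation of biotinylated GST-cJun(1-79) at Ser73 is measured by AlphaScreen proximity luminescence. Enzyme is JNK3 in HepG2 lysates activated with interleukin-1beta and tumor necrosis factor alpha; ATP is 10 uM final.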

In assay [4] the target is 3',5'-cyclic-AMP phosphodiesterase 4B (Homo sapiens) (UniProt Q07343). In words: qHTS Assay for Inhibitors of PDE-IV (AID 607; active = well fitted activation curve with a large enough effect in the main read-out, with a control signal flat, not every such curve was filed as active; note: % of control where 0% means no effect). The method, boiled down: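 HEK293 ACTOne cells with CNG channel (1000/well), endogenous PDE4; membrane potential dye, compounds up to 22.9 uM final. Fluorescence Ex 535/Em 590; RO 20-1724 (100 uM final) as reference.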
A general note: Quantitative high-throughput screening tests each substance at several concentrations.

Assay [5] in a line: qHTS Assay for Lipid Storage Modulators (AID 1519; calls by dose curve). The settings on record: Drosophila S3 cells, BODIPY lipid droplet/cell ratio, laser cytometry, cells loaded with oleic acid. The method, boiled down: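 Cells seeded at 5,000 per well were treated with compounds over a concentration series and loaded with oleic acid (400 uM, as added). Lipid droplet fluorescence (488 nm excitation, 500-530 nm channel) was read by laser-scanning cytometry and normalized to 20 uM Triacsin C.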

The target of assay [6] is Ubiquitin carboxyl-terminal hydrolase 1 (Homo sapiens) (UniProt O94782). Description: Inhibitors of USP1/UAF1: Pilot qHTS (AID 504865).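 Note: rhodamine fluorescence freed from ubiquitin-rhodamine substrate followed over time; top concentration of the series differs between compounds; % is set by controls: 0 for no effect and ±100 for the full control effect; nearly all actives have a fitted effect of over 35% in size.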 The method, boiled down:
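Enzyme-free wells gave the negative control, while test wells held 1nM USP1/UAF1 preincubated with compound for 15 min at room temperature. Ub-Rho at 150nM final started the reaction, and fluorescence at 480/540 nm was recorded kinetically.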

Assay [7] deals with DNA dC->dU-editing enzyme APOBEC-3G (Homo sapiens) (UniProt Q9HC16). In words: qHTS for inhibitors of Vif-A3G interactions: Validation (AID 588379). Note: 0% is about no effect. A digest of the protocol:
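Yellow fluorescence (Ex 488, Em 500-530) of Vif-coexpressing HeLa A3G-eYFP cells, scanned by Acumen cytometer, reports blocked A3G degradation. Cells plated at 700/well overnight at 37 deg C before compound addition, then a further overnight compound incubation at 37 deg C.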

Assay [8] has as its system Zika virus NS2B-NS3 protease. Description: Primary screen GU AMC qHTS for Zika virus inhibitors (AID 1347154).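 Note: 0% = no-inhibitor control and -100% = no-enzyme control; nearly all actives have a fitted effect of over 70% in size.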 The method, boiled down: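 Unlinked Zika NS2B hydrophilic domain/NS3 protease domain noncovalent complex (25 nM final) in 10 mM Tris-HCl pH 8.0, 0.01% Tween 20, with AMC peptide substrate. Fluorescence (ex 340, em 450 nm) change over 15 min, room temperature; percent inhibition fitted to 4-parameter Hill equation.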

Assay [9] in a line: Stat Signaling Pathway (AID 446; active = well fitted curve in either direction with a large enough effect, not every such curve was filed as active;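 note: ME-180 cervical cancer cells given 40 pM IL-6 alongside compound; SIE-controlled beta-lactamase reporter measured as 460/530 nm FRET emission ratio; % is set by controls: 0 for no effect and ±100 for the full control effect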). The settings on record: ME-180 SIE beta-lactamase reporter, IL-6 stimulated, 5 h. The method, boiled down: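 Normalization used AC90 stimulation (300 pM IL-6) and AC90 inhibition (125 nM pan-JAK inhibitor at 40 pM IL-6). The underlying signal is SIE-driven beta-lactamase in ME-180 cells after 5 h IL-6 exposure with compound.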
Assay [10] deals with Guanine nucleotide-binding protein G(i) subunit alpha-1 (Homo sapiens) (UniProt P63096). In words: qHTS Assay for Inhibitors of RGS12 GoLoco Motif Activity (Green Fluorophore) (AID 879).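 Note: 0% = labeled peptide with Gαi1 and full inhibition = labeled peptide alone without protein; negative values mean loss of peptide binding seen as reduced polarization.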 The method, boiled down:
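A drop in FITC polarization marked displacement of the FITC-tagged RGS12 GoLoco peptide (10 nM) from Gαi1 (50 nM). Compounds were incubated 10 min at room temperature in Tris pH 7.5 buffer containing 150 mM NaCl, 0.1 mM GDP and 0.05% NP40; unlabeled peptide titration served as control.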

Assay [11] concerns the target Muscarinic acetylcholine receptor M1 (Rattus norvegicus) (UniProt P08482). Description: qHTS Assay for Antagonists of Acetylcholine Muscarinic M1 Receptor: Kinetic Measurement of Intracellular Calcium Response (AID 943). Note: potency is the fitted concentration of half-maximal effect; nearly all actives have a fitted effect of over 75% in size. The method, boiled down:
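Antagonism measured as reduction of carbachol-evoked (EC80, 100 nM final) calcium flux in rat M1-CHO cells after 10 min compound exposure. Fluo-4 signal read kinetically; ratio of maximal to basal fluorescence.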

For assay [12], the target named is Pyruvate kinase PKM (Homo sapiens) (UniProt P14618). Description: qHTS Assay for Activators of Human Muscle Pyruvate Kinase (AID 954; active = well fitted curve in the direction sought with a large enough effect, not every such curve was filed as active;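 note: 0% = uninhibited enzyme and -100% = no enzyme or full thiadiazolimine inhibition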). The method, boiled down: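 Compound pinned into substrate mix (0.5 mM PEP, 0.1 mM ADP), then 0.1 nM PKM2 added; 1 h, RT. Stop/detection luciferase reagent added, luminescence read. Normalized to no-inhibition and no-enzyme or reference-inhibitor controls.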

For assay [13], the target named is Alpha-galactosidase A (Homo sapiens) (UniProt P06280). In words: Counterscreen for Glucocerebrosidase Inhibitors: qHTS Assay for Human alpha-Galactosidase at pH 4.5 (AID 992). Note: 0% is about no effect. A digest of the protocol: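 Steps: enzyme (2 nM final), then compound across 0.7 nM to 77 uM, then 80 uM fluorogenic galactopyranoside substrate; incubate 20 min at room temperature; quench at pH 10; measure fluorescence at 365/440 nm.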

Assay [14] addresses alpha-glucosidase (Oryza sativa, rice) (UniProt Q653V4). In words: Counterscreen for Glucocerebrosidase Inhibitors: qHTS Assay for Rice alpha-Glucosidase at pH 5.0 (AID 997).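 Note: 0% = full activity with enzyme and -100% = basal without enzyme.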 The method, boiled down: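 Endpoint fluorogenic assay at pH 5.0: compounds (0.7 nM to 77 uM) titrated against 4 nM rice enzyme and 400 uM 4-MU-alpha-glucoside for 20 min at room temperature; NaOH/glycine stop, read ex 365/em 440 nm, Hill-fitted AC50.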
A general note: Counterscreens check selectivity or assay interference.

A short description of assay [15]: AP1 Signaling Pathway (AID 357; active = well fitted curve in either direction with a large enough effect, not every such curve was filed as active;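 note: ME-180 reporter cells stimulated with EGF at its EC50 level; % is set by controls: 0 for no effect and ±100 for the full control effect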). Particulars: ME-180 (cervical carcinoma) AP-1-bla reporter, EGF-induced, beta-lactamase ratio, 5 h; at 17.2 µM (top of the series). A digest of the protocol: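 A ratiometric CCF4 readout (405 nm excitation; 460 and 530 nm emission) quantified AP-1-driven beta-lactamase in ME-180 cells after 5 h with compound and EC50 EGF; AC50 values were derived for activators and inhibitors.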

A short description of assay [16]: NFAT Signaling Pathway (AID 444; active = well fitted curve in either direction with a large enough effect, not every such curve was filed as active;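 note: carbachol stimulus at about its EC50 of 1 µM final; % is set by controls: 0 for no effect and ±100 for the full control effect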). The settings on record: Jurkat NFAT-bla M1, carbachol, beta-lactamase ratio, 5 h; at 17.2 µM (top of the series). The method, boiled down: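 Jurkat cells carrying an NFAT-driven β-lactamase reporter and co-transfected muscarinic M1 receptor were treated with compound plus carbachol (1 uM final, an EC50 level) for 5 h at 37 °C. CCF4 loading followed for 1 h at RT; 460/530 nm ratio gave %activity.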

Assay [17] concerns the target Cytochrome P450 3A4 (Homo sapiens) (UniProt P08684). Description: qHTS Assay for Activators of Cytochrome P450 3A4 (AID 885). Note: nearly all actives have a fitted effect of over 65% in size. A digest of the protocol: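 Human CYP3A4 dealkylates Luciferin-PPXE to luciferin, which luciferase detection converts to light. Substrate was at its KM (25uM), buffer 200mM KPO4, reaction 60 min at RT.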
Assay [18] is described as follows: Primary qHTS for small molecule stabilizers of the endoplasmic reticulum resident proteome: Secreted ER Calcium Modulated Protein (SERCaMP) assay (AID 1508630). Note: % is set by controls: 0 for no effect and ±100 for the full control effect. The method, boiled down: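 The SH-SY5Y reporter protocol was run at 3 concentrations up to 38.3 uM (primary) or 11 concentrations (follow-up): 16 h compound, 100 nM thapsigargin for 4 h, then extracellular luciferase luminescence.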

Assay [19] has as its target Cytochrome P450 1A2 (Homo sapiens) (UniProt P05177). Description: p450-cyp1a2 (AID 410; calls by dose curve). The method, boiled down:
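Luminescent demethylation readout: Luciferin-ME (100uM, equal to Km) turned over by 20nM CYP1A2 for 60 min at room temperature after NADPH regeneration addition, following 10 min compound preincubation. Normalization used 57 uM furafylline as full inhibition.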

[20] abbreviates: measured here: cell count channel max response.
The mark [21] stands for this setting: measured here: lipid channel max response.

Values joined by “and” are separate entries in the source; they are usually repeats but may differ in a detail not shown here. Equal entries are not always repeated. Records with an inconclusive call do not appear. Active and inactive are the calls of the source. Unless noted, calls come from the whole dose curve; as a rule, active = well fitted curve in the direction sought with a large enough effect; inconclusive = small, poorly fitted or top-dose-only effect, or another doubt; inactive = no such curve, though single readings can be large; an effect the other way counts as inactive or inconclusive.

Chain of Ubiquitin carboxyl-terminal hydrolase 1 (Homo sapiens) (O94782 whole entry, looked up): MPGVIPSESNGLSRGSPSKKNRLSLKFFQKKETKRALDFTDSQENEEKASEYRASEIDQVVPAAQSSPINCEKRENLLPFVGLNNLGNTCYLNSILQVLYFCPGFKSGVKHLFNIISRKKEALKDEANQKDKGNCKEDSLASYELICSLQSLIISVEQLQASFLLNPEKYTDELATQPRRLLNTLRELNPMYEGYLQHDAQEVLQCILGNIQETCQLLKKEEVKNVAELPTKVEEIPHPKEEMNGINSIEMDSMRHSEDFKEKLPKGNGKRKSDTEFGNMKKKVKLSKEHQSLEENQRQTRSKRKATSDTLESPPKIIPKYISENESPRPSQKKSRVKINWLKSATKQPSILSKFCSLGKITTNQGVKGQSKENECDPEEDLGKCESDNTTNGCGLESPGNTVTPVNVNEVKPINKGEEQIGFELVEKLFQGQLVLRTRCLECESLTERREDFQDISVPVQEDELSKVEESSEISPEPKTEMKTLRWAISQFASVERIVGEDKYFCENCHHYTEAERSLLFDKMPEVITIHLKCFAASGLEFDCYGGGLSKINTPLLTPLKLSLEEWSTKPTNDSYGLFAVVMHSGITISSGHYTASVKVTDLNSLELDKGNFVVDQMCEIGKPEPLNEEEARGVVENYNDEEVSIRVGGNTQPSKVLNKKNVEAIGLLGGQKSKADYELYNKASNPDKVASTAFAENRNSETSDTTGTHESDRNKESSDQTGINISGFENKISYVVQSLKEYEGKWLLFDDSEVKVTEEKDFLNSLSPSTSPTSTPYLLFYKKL
Chain of 3',5'-cyclic-AMP phosphodiesterase 4B (Homo sapiens) (Q07343 whole entry, looked up): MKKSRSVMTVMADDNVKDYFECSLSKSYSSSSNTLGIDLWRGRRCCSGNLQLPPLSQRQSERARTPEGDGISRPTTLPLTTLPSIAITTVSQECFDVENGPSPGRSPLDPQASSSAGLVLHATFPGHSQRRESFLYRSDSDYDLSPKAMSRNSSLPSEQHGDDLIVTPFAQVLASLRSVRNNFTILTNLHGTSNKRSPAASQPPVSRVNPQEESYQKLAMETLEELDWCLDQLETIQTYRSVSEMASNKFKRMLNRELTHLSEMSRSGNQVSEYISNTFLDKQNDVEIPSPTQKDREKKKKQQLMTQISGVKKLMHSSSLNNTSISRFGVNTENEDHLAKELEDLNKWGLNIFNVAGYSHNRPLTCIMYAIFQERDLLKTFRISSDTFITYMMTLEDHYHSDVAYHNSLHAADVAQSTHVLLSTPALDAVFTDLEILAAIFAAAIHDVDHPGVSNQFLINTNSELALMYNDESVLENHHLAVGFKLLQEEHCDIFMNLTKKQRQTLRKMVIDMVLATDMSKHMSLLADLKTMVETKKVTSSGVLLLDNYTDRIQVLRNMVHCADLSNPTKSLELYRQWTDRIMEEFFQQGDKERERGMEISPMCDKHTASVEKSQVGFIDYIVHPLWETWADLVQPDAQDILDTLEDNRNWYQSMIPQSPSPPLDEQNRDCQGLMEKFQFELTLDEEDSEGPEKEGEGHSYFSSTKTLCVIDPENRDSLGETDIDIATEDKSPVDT
Chain of DNA dC->dU-editing enzyme APOBEC-3G (Homo sapiens) (Q9HC16 whole entry, looked up): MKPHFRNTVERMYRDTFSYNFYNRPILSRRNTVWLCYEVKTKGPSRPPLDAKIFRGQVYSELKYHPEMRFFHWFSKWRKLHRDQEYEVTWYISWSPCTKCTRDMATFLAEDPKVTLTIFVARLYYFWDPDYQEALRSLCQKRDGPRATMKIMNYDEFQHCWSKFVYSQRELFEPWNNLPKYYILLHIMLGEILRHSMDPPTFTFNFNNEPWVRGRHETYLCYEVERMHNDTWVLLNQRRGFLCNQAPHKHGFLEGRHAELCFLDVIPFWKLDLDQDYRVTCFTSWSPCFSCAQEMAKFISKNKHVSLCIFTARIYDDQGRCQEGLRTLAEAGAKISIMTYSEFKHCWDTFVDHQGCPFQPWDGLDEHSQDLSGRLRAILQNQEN
Chain of Glucocorticoid receptor (Homo sapiens) (P04150 whole entry, looked up): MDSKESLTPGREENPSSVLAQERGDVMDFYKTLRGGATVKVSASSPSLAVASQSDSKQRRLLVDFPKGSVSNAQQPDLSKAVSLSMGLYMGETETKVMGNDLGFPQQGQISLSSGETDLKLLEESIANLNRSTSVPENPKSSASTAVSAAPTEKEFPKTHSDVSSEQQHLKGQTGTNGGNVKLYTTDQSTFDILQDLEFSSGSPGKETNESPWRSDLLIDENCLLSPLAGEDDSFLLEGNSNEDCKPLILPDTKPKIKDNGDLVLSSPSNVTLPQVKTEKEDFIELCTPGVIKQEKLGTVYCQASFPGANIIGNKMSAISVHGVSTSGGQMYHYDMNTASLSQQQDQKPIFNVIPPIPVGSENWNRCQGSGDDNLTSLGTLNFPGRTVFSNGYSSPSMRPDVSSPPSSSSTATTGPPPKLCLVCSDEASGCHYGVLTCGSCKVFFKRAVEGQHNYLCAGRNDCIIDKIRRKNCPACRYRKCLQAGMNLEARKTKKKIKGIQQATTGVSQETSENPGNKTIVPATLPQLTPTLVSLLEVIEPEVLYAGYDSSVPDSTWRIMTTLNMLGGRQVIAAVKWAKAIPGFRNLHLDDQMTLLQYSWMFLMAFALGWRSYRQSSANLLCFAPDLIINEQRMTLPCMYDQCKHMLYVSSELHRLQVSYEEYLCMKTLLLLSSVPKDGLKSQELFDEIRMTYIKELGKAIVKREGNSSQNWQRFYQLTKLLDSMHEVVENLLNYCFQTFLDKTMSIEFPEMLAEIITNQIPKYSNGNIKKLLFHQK
Chain of Pyruvate kinase PKM (Homo sapiens) (P14618 whole entry, looked up): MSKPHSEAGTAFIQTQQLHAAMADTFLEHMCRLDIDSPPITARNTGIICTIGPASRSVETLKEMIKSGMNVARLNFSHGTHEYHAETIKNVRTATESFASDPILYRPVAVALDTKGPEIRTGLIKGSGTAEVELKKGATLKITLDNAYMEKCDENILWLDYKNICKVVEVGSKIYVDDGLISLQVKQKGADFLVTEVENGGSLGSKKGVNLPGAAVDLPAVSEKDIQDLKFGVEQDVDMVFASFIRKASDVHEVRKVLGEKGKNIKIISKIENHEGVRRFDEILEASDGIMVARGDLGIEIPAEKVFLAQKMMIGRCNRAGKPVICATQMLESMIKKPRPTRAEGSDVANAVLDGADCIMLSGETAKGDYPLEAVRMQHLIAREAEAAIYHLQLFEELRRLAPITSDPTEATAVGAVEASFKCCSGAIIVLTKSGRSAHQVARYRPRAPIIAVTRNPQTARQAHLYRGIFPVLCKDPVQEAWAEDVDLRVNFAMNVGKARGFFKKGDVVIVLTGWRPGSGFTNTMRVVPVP
Chain of Muscarinic acetylcholine receptor M1 (Rattus norvegicus) (P08482 whole entry, looked up): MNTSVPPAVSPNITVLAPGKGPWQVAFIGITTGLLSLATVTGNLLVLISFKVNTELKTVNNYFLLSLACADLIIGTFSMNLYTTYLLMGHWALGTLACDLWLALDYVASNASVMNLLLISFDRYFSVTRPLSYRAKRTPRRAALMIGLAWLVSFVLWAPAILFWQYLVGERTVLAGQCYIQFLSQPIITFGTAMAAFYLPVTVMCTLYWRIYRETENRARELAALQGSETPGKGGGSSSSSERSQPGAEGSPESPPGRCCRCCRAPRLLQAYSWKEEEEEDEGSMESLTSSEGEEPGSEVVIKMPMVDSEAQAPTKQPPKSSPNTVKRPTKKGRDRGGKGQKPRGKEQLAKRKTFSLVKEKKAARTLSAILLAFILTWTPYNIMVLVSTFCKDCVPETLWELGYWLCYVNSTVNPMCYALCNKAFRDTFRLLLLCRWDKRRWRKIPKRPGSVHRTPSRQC
Chain of Cytochrome P450 3A4 (Homo sapiens) (P08684 whole entry, looked up): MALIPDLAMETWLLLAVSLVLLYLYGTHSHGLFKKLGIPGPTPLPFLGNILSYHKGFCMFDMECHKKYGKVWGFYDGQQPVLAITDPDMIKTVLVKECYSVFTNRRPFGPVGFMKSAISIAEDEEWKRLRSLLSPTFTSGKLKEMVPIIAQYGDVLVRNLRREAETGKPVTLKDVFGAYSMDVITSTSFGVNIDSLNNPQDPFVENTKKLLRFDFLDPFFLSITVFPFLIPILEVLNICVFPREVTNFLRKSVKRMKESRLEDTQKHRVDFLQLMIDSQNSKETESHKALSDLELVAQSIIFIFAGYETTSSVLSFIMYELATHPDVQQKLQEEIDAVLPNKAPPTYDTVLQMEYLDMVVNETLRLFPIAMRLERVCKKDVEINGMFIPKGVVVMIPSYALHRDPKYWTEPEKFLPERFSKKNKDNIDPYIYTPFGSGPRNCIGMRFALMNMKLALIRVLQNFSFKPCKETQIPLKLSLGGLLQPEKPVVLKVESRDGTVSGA
Chain of Guanine nucleotide-binding protein G(i) subunit alpha-1 (Homo sapiens) (P63096 whole entry, looked up): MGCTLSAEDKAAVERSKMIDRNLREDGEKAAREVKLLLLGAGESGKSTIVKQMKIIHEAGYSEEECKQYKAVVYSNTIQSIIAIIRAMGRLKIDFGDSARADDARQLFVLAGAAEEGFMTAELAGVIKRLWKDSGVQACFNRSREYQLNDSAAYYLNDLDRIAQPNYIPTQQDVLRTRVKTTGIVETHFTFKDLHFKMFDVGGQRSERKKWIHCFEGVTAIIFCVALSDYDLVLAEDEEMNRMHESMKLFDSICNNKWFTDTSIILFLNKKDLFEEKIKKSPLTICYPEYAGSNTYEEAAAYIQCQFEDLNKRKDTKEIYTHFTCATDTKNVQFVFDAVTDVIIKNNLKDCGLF
Chain of Alpha-galactosidase A (Homo sapiens) (P06280 whole entry, looked up): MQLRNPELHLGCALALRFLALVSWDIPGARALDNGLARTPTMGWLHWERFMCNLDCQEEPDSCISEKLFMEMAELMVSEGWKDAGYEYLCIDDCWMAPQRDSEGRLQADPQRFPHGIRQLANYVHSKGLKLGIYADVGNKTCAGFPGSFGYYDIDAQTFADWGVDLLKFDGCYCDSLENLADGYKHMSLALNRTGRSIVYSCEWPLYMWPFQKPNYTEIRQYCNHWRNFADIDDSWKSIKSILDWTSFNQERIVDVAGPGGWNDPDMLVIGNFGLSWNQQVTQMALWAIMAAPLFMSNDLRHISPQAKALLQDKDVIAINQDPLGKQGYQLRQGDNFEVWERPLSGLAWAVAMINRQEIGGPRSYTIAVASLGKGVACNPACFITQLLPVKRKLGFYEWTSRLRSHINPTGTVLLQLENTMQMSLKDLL

For the compound `N#Cc1ccccc1OC[C@H](O)CNCCNC(=O)Nc1ccccc1`, the Potency in [1] and in assay [2] was > 46 µM (inactive) each time. The Potency result in [3], in assay [4], in assay [6], in assay [7] and in assay [8] was “inactive” each time. The activity change, negative = inhibition in assay [5] (at 57.5 µM (top of the series)) is 0.479% (inactive). The max response in assay [5] (setting [20]) stood at 6.59%; in assay [5] (setting [21]) it was 10.2%.

Take `Cc1ccc(/C(=C/CN2CCCC2)c2ccccn2)cc1`: the activity, negative = inhibition in assay [9] (at 17.2 µM (top of the series)) was 6.54% (inactive); in assay [9] (at 38 µM (top of the series)), -0.742% (inactive). Further, the Potency entry in assay [3], in assay [4], in assay [6], in assay [7] and in assay [8] was “inactive” throughout. The compound was classed as inactive in assay [10], in assay [12], in [13] and in assay [14]. For the same compound, the Potency in [11] was 1.26 µM (active). Also, the activity change, negative = inhibition in assay [5] (at 25.7 µM (top of the series)) was -1.93% (inactive); in [5] (at 57.5 µM (top of the series)) it was 3.43% (inactive). For the same compound, the max response in assay [5] (setting [20]) is 0.155% and 8.83%; in assay [5] (setting [21]), -0.659% and 14%.

`CC(C)[N+]1(C)[C@@H]2CC[C@H]1CC(OC(=O)[C@@H](CO)c1ccccc1)C2` (stereo not given in full): the activity change, negative = inhibition in [15] was -0.347% (inactive); in assay [16], -41.7% (active); in assay [5] (at 25.7 µM (top of the series)) it was 1.72% (inactive); in assay [5] (at 57.5 µM (top of the series)), -6.35% (inactive). In addition, the activity, negative = inhibition in assay [9] (at 17.2 µM (top of the series)) was 2.01% (inactive). Moreover, the Potency result in [3], in [4], in assay [7] and in assay [8] was “inactive” in each case. The max response in [5] (setting [20]) is 2.23% and -7.97%; in assay [5] (setting [21]), 5.73% and -12.6%.

`OC(CN1CCNCC1)Cn1c2ccc(Br)cc2c2cc(Br)ccc21` (stereo not given): the Potency result in [17], in assay [8] and in assay [18] was “inactive” throughout.

For the compound `C[C@H](N)C(=O)O`, the Potency entry in assay [19], in assay [3], in assay [4], in assay [6], in assay [7] and in assay [8] was “inactive” each time. Also, in assay [1], the Potency was > 46 µM (inactive). In [5] (at 57.5 µM (top of the series)), the activity change, negative = inhibition is 1.23% (inactive). Moreover, the max response in [5] (setting [20]) is -6.7%; in assay [5] (setting [21]) it was -5.58%.

These data come from PubChem BioAssay (NCATS).
